Compound activity: PubChem, National Center for Advancing Translational Sciences (NCATS)
Shown is part of a subset that was picked to be rich in hits.
CHX counter = counter-screen hit for Shiga toxin inhibitors, cycloheximide. cell reporter, cycloheximide protein synthesis inhibition counterscreen. max response, %. 300,000 compounds, 12% hits; in the data active means max response mostly above about 13%, no sharp cut-off; inactive means mostly below about 14%; further: read at 38.3 µM for the half of the compounds with a filed dose; 0% is about no effect
LmPK inhibitor = inhibitors of Leishmania mexicana pyruvate kinase; purified LmPK, Kinase-Glo ATP luminescence, 1 h; Potency, µM (top dose mostly 57.5 µM), for inactives: at the top dose activity change, negative = inhibition, usual class: inhibitors; 290,000 compounds, 0.37% hits; further: potency means the concentration at half of the fitted maximal effect; on the % scale 0 is the no-effect control and ±100 the full control effect
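0.1 nM LmPK, 0.5 mM PEP, 0.1 mM ADP; 50 mM imidazole pH 7.2, 7 mM MgCl2, 50 mM KCl; 1 h RT. Kinase-Glo luminescence readout, normalized to no-enzyme (full inhibition) and uninhibited wells.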
Shiga toxin inh = blocks Shiga toxin action in Vero cells; Vero cells, Shiga toxin protein synthesis inhibition reporter; inhibition, % at 38.7 µM; 290,000 compounds, 9.2% hits; in the data active means inhibition mostly above about 28%, no sharp cut-off; inactive means mostly below about 43%; further: 0% is about no effect
Sm TGR block = inhibitors of Schistosoma mansoni thioredoxin glutathione reductase; Potency, µM (doses to about 114 µM), for the others: at the top dose activity change, negative = inhibition, most hits filed as inhibitors; Q962Y6; 360,000 compounds, 3% hits; purified TGR, DTNB reduction, TNB absorbance 405 nm; AID 485364; further: potency means the concentration at half of the fitted maximal effect; on the % scale 0 is the no-effect control and ±100 the full control effect; nearly all actives have a fitted effect of over 60% in size
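TGR 20 nM + NADPH 100 uM (dispensed conc.), cpd preinc 15 min RT; start with NADPH (500 uM addition) then DTNB (15 mM addition). Kinetic TNB absorbance, 405 nm filter. Four-parameter Hill fit across titration.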
FBPA Giardia inh = inhibitors of Giardia lamblia fructose-1,6-bisphosphate aldolase | A8B2U2 | purified Giardia FBPA | Potency, µM (highest dose often 59.6 µM), without a hit: top-dose activity, negative = inhibition, actives largely listed as inhibitors | 290,000 compounds, 0.71% hits | AID 2451; further: potency means the concentration at half of the fitted maximal effect; on the % scale 0 is the no-effect control and ±100 the full control effect; nearly all actives have a fitted effect of over 55% in size
Target sequence (A8B2U2 whole entry, looked up): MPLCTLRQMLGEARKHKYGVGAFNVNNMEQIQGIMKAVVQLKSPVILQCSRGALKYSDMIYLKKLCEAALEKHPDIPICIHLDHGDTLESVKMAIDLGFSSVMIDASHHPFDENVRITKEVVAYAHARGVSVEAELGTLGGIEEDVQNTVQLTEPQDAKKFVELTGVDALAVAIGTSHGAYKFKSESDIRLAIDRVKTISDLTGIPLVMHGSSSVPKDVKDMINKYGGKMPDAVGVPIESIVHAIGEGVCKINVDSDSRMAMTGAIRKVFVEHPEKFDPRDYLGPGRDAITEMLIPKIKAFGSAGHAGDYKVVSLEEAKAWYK
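Giardia FBPA (40 nM reagent) was preincubated 10 min at RT with compound (up to 57.5 uM final), then substrate plus GAPDH/TPI/NAD/arsenate coupling system with diaphorase/resazurin was added; resorufin fluorescence (525/598 nm) was read after 20 min.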
Tb PYK inh = T. brucei pyruvate kinase inhibition; Q57TT1; TbPYK enzyme, Kinase-Glo Plus ATP luminescence, 45 min; Potency, µM (titrated, usually from 76.8 µM), without a hit: at the top dose activity, negative = inhibition, actives largely listed as inhibitors; 410,000 compounds, 0.12% hits; AID 624173; further: potency means the concentration at half of the fitted maximal effect; on the % scale 0 is the no-effect control and ±100 the full control effect; nearly all actives have a fitted effect of over 50% in size
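Readout: single end-point luminescence (Kinase-Glo Plus, 10 min). Reaction conditions were TbPYK/substrate plus 130 uM ADP, 45 min at RT, pH 7.2 TEA buffer. No-enzyme wells served as controls, and data were normalized before concentration-response fitting.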
* marks the source's active call; other numbers are inactive results. Unless noted, the call rests on the fitted dose curve; in most records, active means well fitted curve in the direction sought with a large enough effect; inconclusive means small, poorly fitted or top-dose-only effect, or another doubt; inactive means no such curve, though single readings can be large; an effect the other way counts as inactive or inconclusive.

COCCNC(=O)C1(C)CCN(C(=O)Cc2ccc(OC)c(OC)c2)C1 (stereo not drawn) was read as Tb PYK inh -3%.
N/C(=N\OC(=O)CCC1CCCCC1)c1cccc([N+](=O)[O-])c1 was read as CHX counter 3, LmPK inhibitor -2%, Shiga toxin inh 4, Sm TGR block 8%, FBPA Giardia inh 0% and Tb PYK inh 1%.
For COc1ccc2[nH]cc(CCNc3cc(-c4c(C)noc4C)ncn3)c2c1 the results were FBPA Giardia inh -5%.
For COc1ccc(NC(=O)COc2ccc3c(C)cc(=O)oc3c2)cc1S(=O)(=O)N1CCCCC1 the results were Sm TGR block inconclusive and Tb PYK inh 4%.
`Cc1ccc2cc(C#N)c(N3CCN(C)CC3)nc2c1` gave CHX counter -3, LmPK inhibitor 4%, Shiga toxin inh -6, Sm TGR block 0%, FBPA Giardia inh 5% and Tb PYK inh 5%.
CC(=O)c1c(C)[nH]c(C(=O)COC(=O)CCCOc2ccccc2)c1C was read as CHX counter -4, LmPK inhibitor 4%, Shiga toxin inh -4, Sm TGR block 1%, FBPA Giardia inh 0% and Tb PYK inh -4%.
Cc1n[nH]c(C)c1CCNC(=O)C1CCC(=O)N(CCc2cccc(F)c2)C1 (stereo not drawn) was read as CHX counter -2, LmPK inhibitor -8%, Shiga toxin inh -2, Sm TGR block 0% and Tb PYK inh -2%.
Screening COc1ccc(C[C@H]2CN3C(=NC[C@@H]3Cc3ccccc3)N2C[C@H](C)NC(=O)CCC2CCCCC2)cc1 returned CHX counter -8, LmPK inhibitor 5%, Shiga toxin inh 4, Sm TGR block -7% and FBPA Giardia inh -2%.
For CCCCn1c(NCc2ccc(N(C)C)cc2)nc2ccccc21 the results were CHX counter 7, LmPK inhibitor 5%, Shiga toxin inh 27, Sm TGR block inconclusive, FBPA Giardia inh 8% and Tb PYK inh -2%.
For C/C(=N\NC(=S)Nc1ccccc1C)c1cc2ccccc2o1 the results were CHX counter 17*, LmPK inhibitor -1%, Shiga toxin inh 26*, Sm TGR block 5%, FBPA Giardia inh 3% and Tb PYK inh -1%.
For NC(=O)c1cccc(-c2cc(Nc3ccc(OC(F)(F)F)cc3)ncn2)c1 the results were CHX counter 13*, LmPK inhibitor 5%, Shiga toxin inh 26, Sm TGR block 2%, FBPA Giardia inh -9% and Tb PYK inh 0%.
Screening O=C(COc1cc2oc(=O)c3c(c2cc1Cl)CCC3)Nc1cccnc1 returned CHX counter 28*, LmPK inhibitor 0%, Shiga toxin inh 21, Sm TGR block -4%, FBPA Giardia inh -4% and Tb PYK inh -10%.
`COc1cccc(NC(=O)/C=C/c2ccco2)c1` gave CHX counter 52*, LmPK inhibitor 16µM*, Shiga toxin inh 140*, Sm TGR block 10µM*, FBPA Giardia inh -23% and Tb PYK inh -16%.
`Cc1ccc(OCC(=O)N(Cc2ccc(N(C)C)cc2)CC2CCCO2)cc1C` (stereo not drawn) gave Sm TGR block 5% and Tb PYK inh -20%.
For COc1ccc(CNCC2COc3ccccc3O2)cc1 (stereo not drawn) the results were CHX counter 22*, LmPK inhibitor 1%, Shiga toxin inh 28, Sm TGR block -14%, FBPA Giardia inh -29% and Tb PYK inh 2%.
Nc1nc2n(n1)C(=O)CC(c1ccccc1)N2 (stereo not drawn) was read as CHX counter -3, LmPK inhibitor 2%, Shiga toxin inh -12, Sm TGR block 0%, FBPA Giardia inh 5% and Tb PYK inh -6%.
`Clc1ccc(OCCn2cnc3ccccc32)c(Cl)c1` gave CHX counter 41*, LmPK inhibitor 1%, Shiga toxin inh 64*, Sm TGR block -19%, FBPA Giardia inh 0% and Tb PYK inh 2%.
For O=C(OCc1nnc(-c2ccccc2)o1)C1CC(=O)N(Cc2ccco2)C1 (stereo not drawn) the results were CHX counter 10, LmPK inhibitor 5%, Shiga toxin inh 17, Sm TGR block 14µM*, FBPA Giardia inh -2% and Tb PYK inh -3%.
Screening O=C(CN1C(=O)c2ccccc2C1=O)Nc1ccc(S(=O)(=O)N2CCOCC2)cc1 returned CHX counter 8, LmPK inhibitor -1%, Shiga toxin inh -4, Sm TGR block 6%, FBPA Giardia inh -5% and Tb PYK inh 2%.
Screening CCCCC/C=C\C/C=C\C/C=C\C/C=C\CCCC(=O)N(Cc1ccc(O)c(Cl)c1)Cc1ccc(O)c(Cl)c1 returned CHX counter 40, Shiga toxin inh 63* and FBPA Giardia inh 12%.
For Cc1cccc(Cn2nc(C(C)(C)C)cc2C(=O)Nc2ccc(F)cc2)c1 the results were CHX counter 18*, LmPK inhibitor 2%, Shiga toxin inh 36, Sm TGR block 7%, FBPA Giardia inh -8% and Tb PYK inh -7%.
CCOc1ccc(CCNC(=O)CCCn2nc(C)c3c(C)n(-c4ccccc4)nc3c2=O)cc1 was read as CHX counter 1, LmPK inhibitor 1%, Shiga toxin inh 14, Sm TGR block 0% and Tb PYK inh -1%.
For CCN1CCN(c2ccc(NC(=O)c3cccc(F)c3)cc2Cl)CC1 the results were CHX counter 18*, LmPK inhibitor -1%, Shiga toxin inh 97*, Sm TGR block 0%, FBPA Giardia inh -4% and Tb PYK inh 2%.
For Cc1ccc(C(=O)Nc2ccc3c(c2)N(C)C(=O)c2ccccc2S3)cc1 the results were Sm TGR block 0% and Tb PYK inh -2%.
For Clc1ccc(-c2cn3cc(Br)ccc3n2)cc1Cl the results were CHX counter 51*, LmPK inhibitor -13%, Shiga toxin inh 103*, Sm TGR block 1%, FBPA Giardia inh -16% and Tb PYK inh -5%.
Oc1[nH]c2ccccc2c1N=Nc1ccccc1F was read as CHX counter 21*, LmPK inhibitor -3%, Shiga toxin inh 125*, Sm TGR block 0%, FBPA Giardia inh 0% and Tb PYK inh 5%.
Screening O=C(NN1C(=O)c2ccccc2C1=O)c1ccc2c(c1)C(=O)N(CC1CCCO1)C2=O (stereo not drawn) returned CHX counter 19*, LmPK inhibitor 6%, Shiga toxin inh 44*, Sm TGR block -12%, FBPA Giardia inh 3% and Tb PYK inh 4%.
For O=C(Nc1ccc(N2CCOCC2)c([N+](=O)[O-])c1)c1ccco1 the results were CHX counter 20*, LmPK inhibitor -3%, Shiga toxin inh 70*, Sm TGR block 7%, FBPA Giardia inh -20% and Tb PYK inh -4%.
CCn1c(NCc2ccc(OC)cc2)nc2ccccc21 was read as CHX counter 12*, LmPK inhibitor -6%, Shiga toxin inh 23*, Sm TGR block -7%, FBPA Giardia inh -4% and Tb PYK inh 2%.
